# Source: PubChem BioAssay
# A340 absorber: compound light absorbance at 340 nm, profiling panel, artefact control, biochemical, MLSMR library, data from PS, PMK, MK assays; compound absorbance at 340 nm, fold over control; fold change at 10 µM; 65,000 tested, under 10 active; AID 708, 2007;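 active means at 10 µM dose, initial 340 nm absorbance at least 2 fold that of control wells; inactive means change under 2 fold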;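 further: initial absorbance extrapolated from kinetic A340 decline of NADH oxidation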
# PMK inhibit: S. pneumoniae PMK inhibitors, primary screen, biochemical, mevalonate pathway, pilot trial included; phosphomevalonate kinase (Streptococcus pneumoniae D39); purified PMK, PK/LDH-coupled NADH absorbance 340 nm; inhibition, % at 10 µM; hit rate 0.49% among 65,000; AID 539, 2006;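 active means top-ranked compounds by inhibition in the single 10 µM screen, taking a fixed number of the strongest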;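 further: 0% = full reaction with DMSO carrier and 100% = background rate without enzyme reaction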
# MK inhibit: S. pneumoniae MK inhibitors, primary screen, biochemical, PK/LDH-coupled NADH absorbance; mevalonate kinase [Streptococcus pneumoniae D39]; purified MK, PK/LDH-coupled NADH absorbance 340 nm; inhibition, % at 10 µM; hit rate 0.48% among 65,000; AID 555, 2006;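 active means ranked among the strongest by inhibition in the single 10 µM screen, a fixed top-ranked set picked for dose follow-up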
# DPM-DC inhibit: S. pneumoniae DPM-DC inhibitors, primary screen, biochemical, PK/LDH-coupled NADH fluorescence. diphosphomevalonate decarboxylase (Streptococcus pneumoniae D39). purified DPM-DC. calls only at 10 µM. hit rate 0.49% among 65,000. AID 556, 2006;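 active means the 320 compounds with the highest percent inhibition in the single-dose primary screen, excluding strongly autofluorescent ones, cut at about 32% in these data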;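 further: kinetic rate of NADH fluorescence loss reporting ADP formed by the decarboxylase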
# Fluor 339 460: intrinsic fluorescence of library compounds, ex339/em460 – biochemical, MLSMR library, data from DPM-DC assay, artefact control, profiling panel. compound autofluorescence, ex339/em460 nm, NADH buffer; active compounds read high; 1 = no-compound wells, NADH background. fluorescence fold increase at 10 µM. hit rate 5.5% among 65,000. AID 709, 2007;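 active means at 10 µM, mean starting fluorescence two-fold or more over control wells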;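 further: signal is the first read of a kinetic run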
# NADH enzymes: inhibitors of PK/LDH coupling enzymes, profiling panel, artefact control, biochemical, MLSMR library | IC50, µM (doses to about 10 µM), inactives show top-dose inhibition | hit rate 0.02% among 65,000 | coupled PK/LDH NADH assays, four targets;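 active means single-dose screening hits from any of four coupled enzyme assays that gave an IC50 when retested across doses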;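 further: the DPM-DC format reads NADH fluorescence rather than 340 nm absorbance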
# * hit, by the source's call; i = inactive; nt = no result given; + = active, no number. This is a sample that favours compounds with a hit; in the whole collection about 6.8% have one here.
SMILES,A340 absorber,PMK inhibit,MK inhibit,DPM-DC inhibit,Fluor 339 460,NADH enzymes
CCOc1ccc(-c2nc(-c3ccccc3)no2)cc1OCC,1.03,5.0,4.0,i,1.13,3.0%
O=C(NCCCO)c1ccc2[nH]c3ccccc3c2c1,1.03,10.0,2.0,i,2.73*,11.0%
O=C(NC1CCCCC1)C1CC(=O)N(c2ccc(Cl)cc2)C1 (stereo not drawn),1.03,28.0*,11.0,i,1.03,13.0%
COc1ccc(N2CCN(C(=O)c3cn(C4CCCC4)c(=O)c4c3c3ccccc3n4C)CC2)cc1,1.04,16.0,5.0,i,1.28,7.0%
Cc1cc2nn(-c3ccccc3)nc2cc1NC(=O)c1cccs1,1.11,1.0,1.0,i,1.31,1.0%
CCOC(=O)CSc1nc(N)c(C(=O)Nc2ccc(N(C)C)cc2)s1,1.1,9.0,0.0,i,1.04,3.0%
CC(C(=O)NC1CCCC1)N(C(=O)c1snc(C(N)=O)c1N)c1ccc2c(c1)OCCO2 (stereo not drawn),1.07,10.0,8.0,i,1.25,6.0%
COc1ccc(-c2cc(C(F)(F)F)n3nc(C(=O)N4CCCCC4)cc3n2)cc1,1.11,0.0,8.0,nt,2.26*,4.0%
CCc1cc2c3c(c(=O)oc2cc1O)CCCC3,1.2,0.0,1.0,nt,2.17*,1.0%
CC1=CC(C)(C)Nc2ccccc21,1.03,10.0,6.0,i,2.52*,6.0%
COc1ccc(OC)c(NC(=O)Cn2cccc2)c1,0.99,3.0,14.0,i,1.04,6.0%
CCc1cc2c(=O)c(Oc3ccccc3)c(C)oc2cc1O,1.09,0.0,4.0,nt,2.21*,2.0%
O=C(CSC1=NCCN1)C1COc2ccccc2O1 (stereo not drawn),1.03,0.0,3.0,i,1.05,1.0%
CN1CC=C2C(C#N)=C(N)C(C#N)(C#N)C(c3cccc(Cl)c3Cl)C2C1 (stereo not drawn),0.99,0.0,19.0,i,1.59,4.0%
COc1ccc(-n2nc(C(=O)NCc3ccco3)c3c4ccccc4n(C)c3c2=O)cc1Cl,1.08,16.0,11.0,+,3.59*,20.0%
CCOC(=O)Cc1c(C)c2c(C)[nH]nc2oc1=O,0.98,15.0,0.0,i,1.31,7.0%
COc1ccc(-c2nc(C#N)c(NCc3ccccc3Cl)o2)cc1OC,1.02,17.0,9.0,nt,3.95*,13.0%
CN1CCc2c(C#N)c(N3CCCCC3)nc(N3CCOCC3)c2C1,1.12,1.0,4.0,i,1.58,6.0%
CCCn1nnnc1NC(=O)CSc1ccc(Cl)cc1,1.03,6.0,1.0,i,1.08,2.0%
COC(=O)c1[nH]c2cc(OC)c(OC)cc2c1NC(=O)CN1CCN(Cc2ccccc2)CC1,1.13,15.0,3.0,nt,3.72*,9.0%
Cc1ccc(C(N)=S)c(C)c1,1.02,9.0,0.0,i,1.13,3.0%
Cc1cc2ncn(C3CC(=O)N(Cc4ccccc4)C3=O)c2cc1C (stereo not drawn),1.04,0.0,5.0,i,1.08,2.0%
CC(=O)N1CCN(c2nc3cc4c(cc3nc2NS(=O)(=O)c2ccccc2)OCCO4)CC1,1.06,27.0*,3.0,i,2.74*,13.0%
CC(C)(C)c1ccc(-c2nc(C#N)c(NCc3ccncc3)o2)cc1,1.02,11.0,15.0,i,1.83,12.0%
O=C(c1cc2nc(-c3ccco3)cc(C(F)(F)F)n2n1)N1CCCCCC1,1.13,13.0,5.0,nt,2.17*,9.0%
SMILES,A340 absorber,PMK inhibit,MK inhibit,DPM-DC inhibit,Fluor 339 460,NADH enzymes
CCOC(=O)CN1CC23C=CC(O2)C(C(=O)Nc2ccc(C(C)=O)cc2)C3C1=O (stereo not drawn),0.99,6.0,0.0,i,1.04,4.0%
O=C(OCCNc1ncc(C(F)(F)F)cc1Cl)c1ccc(S(=O)(=O)N2CCOCC2)cc1,1.06,8.0,7.0,i,1.15,5.0%
Cc1nnc2sc(-c3ccncc3)nn12,1.01,7.0,7.0,i,1.13,5.0%
CCn1c(=O)cc(OCC(=O)Nc2ccc(Cl)cn2)c2ccccc21,1.01,14.0,1.0,i,1.06,6.0%
CC1CCc2cc(F)ccc2N1C(=O)c1ccc2c(c1)OCO2 (stereo not drawn),1.04,3.0,4.0,i,1.12,3.0%
COC(=O)c1[nH]c2ccc(C)cc2c1NC(=O)CN1CCN(Cc2ccccc2)CC1,1.08,0.0,12.0,i,2.92*,12.0%
CCOc1ccccc1OCC(=O)Nc1ccc(N2CCCCC2)cc1,1.02,0.0,4.0,+,1.06,16.0%
COc1ccc(-c2nnc(N)s2)cc1,1.04,9.0,5.0,i,1.2,5.0%
CCOC(=O)c1nnn(-c2nonc2N)c1-c1cccs1,1.01,18.0,0.0,i,1.05,6.0%
COc1cccc(OC)c1OCCCCN1CCCC1,1.07,8.0,52.0*,i,1.01,20.0%
COc1c(N2CCNC(C)C2)c(F)cc2c(=O)c(C(=O)O)cn(C3CC3)c12 (stereo not drawn),1.1,12.0,1.0,nt,3.85*,7.0%
COc1ccc(NC(=O)CNS(=O)(=O)c2cccc3nonc23)c(OC)c1,1.06,2.0,5.0,i,1.07,2.0%
O=C(Nc1cccc(-c2cn3cccnc3n2)c1)c1ccc2c(c1)OCO2,1.02,10.0,5.0,nt,5.26*,8.0%
COc1ccc(C2C3=C(CCCC3=O)Nc3nc4ccccc4n32)cc1OC (stereo not drawn),1.2,6.0,10.0,nt,3.05*,8.0%
O=C(Nc1ccc2oc(-c3ccc(F)cc3)nc2c1)c1ccccc1F,1.09,9.0,7.0,i,2.98*,9.0%
Cc1cc(NC(=O)c2cnc3ccccn3c2=O)no1,1.07,15.0,0.0,i,3.73*,15.0%
O=C1CCCc2c1nc(-c1ccccc1)n2O,1.09,0.0,93.0*,nt,2.11*,47.0%
Cc1cc(C)nc(N2CCCC(C(=O)NCCC3=CCCCC3)C2)n1 (stereo not drawn),1.01,20.0,6.0,i,1.36,9.0%
CNc1oc(-c2ccccc2)nc1C#N,1.1,5.0,9.0,nt,2.14*,7.0%
Cc1ccc2cc(CCNC(=O)c3ccc(Br)o3)c(=O)[nH]c2c1,1.05,14.0,0.0,i,1.33,5.0%
CC1(C)Cc2c(c(N3CCOCC3)nc3sc(C#N)c(N)c23)CS1,1.08,0.0,7.0,nt,2.48*,2.0%
COc1cc(C)nc(NS(=O)(=O)c2ccc(C)cc2)n1,0.97,14.0,7.0,i,1.02,4.0%
CCc1ccc(S(=O)(=O)NCCc2cn3ccsc3n2)s1,1.03,7.0,4.0,i,0.98,4.0%
OCCNCC1(O)C2CC3CC(C2)CC1C3 (stereo not drawn),0.99,26.0*,12.0,i,1.06,15.0%
